Data on 13 compounds can be found in PubChem BioAssay (NCATS).

Inconclusive results are not listed. Values without a mark were called inactive. Calls come from the whole dose curve; as a rule, active = well fitted inhibition curve with a large enough effect; inconclusive = small, poorly fitted or top-dose-only effect; inactive = flat fitted curve, though single readings scatter.
% is set by controls: 0 for no effect and ±100 for the full control effect.

This experiment has as its system KB-3-1. Kind of experiment: Cytotoxic Profiling of Annotated Libraries Using Quantitative High-Throughput Screening (AID 1296008). Note: nearly all actives have a fitted effect of over 60% in size. As to conditions: Five cell lines viability, CellTiter-Glo ATP luminescence, 48-72 h; max response: hits give low values. The procedure, abridged: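 Cytotoxicity was measured as CellTiter-Glo ATP luminescence, read after 10 min at room temperature. Compound treatment of the cells lasted 48 or 72 hr at 37 degrees Celsius in a qHTS format.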
(In general: Cellular ATP, detected with luciferase, serves as a proxy for viable cell number.)
For the compound `CO`, the max response is 17.7%.
As for `CNC(C)CCC=C(C)C` (stereo not drawn), the max response was -7.11%.
Under H-RKDVY-OH stands -14.8%; under `CO[C@@]1(NC(=O)C2SC(=C(C(N)=O)C(=O)O)S2)C(=O)N2C(C(=O)O)=C(CSc3nnnn3C)CS[C@@H]21` (stereo partly drawn), 1.97%.
`CCC(Cc1c(I)cc(I)c(O)c1I)C(=O)O` (stereo not drawn): the max response is -4.91%.
As for `F[Si-2](F)(F)(F)(F)F`, the max response was 6.45%.
With `Nc1nc(/C(=C/CC(=O)O)C(=O)N[C@@H]2C(=O)N3C(C(=O)O)=CCS[C@H]23)cs1`, the max response was -7.11%.
As for `COC1[C@@H](O[C@@H]2O[C@H](C)[C@@H](O[C@H]3C[C@@](C)(O)[C@H](OC(=O)CC(C)C)[C@H](C)O3)[C@H](N(C)C)[C@H]2O)[C@@H](CC=O)C[C@@H](C)[C@@H](O)/C=C/C=C/C[C@@H](C)OC(=O)C[C@H]1OC(C)=O` (stereo partly drawn), the max response was -19.6%.
Under `CCC(=O)OC(OP(=O)(CCCCc1ccccc1)CC(=O)N1C[C@H](C2CCCCC2)C[C@H]1C(=O)O)C(C)C` (stereo partly drawn) stands 3.39%; under `CCCCCCCCCCCCCCCCCC(=O)OC[C@@H](O)[C@H]1OC[C@H](O)[C@H]1O`, -10%.
`CCN1C(=O)NC(c2ccccc2)C1=O` (stereo not drawn): the max response was 16.5%.
Take `Cc1cccc(C)c1NC(=O)C1CCCCN1C` (stereo not drawn): the max response was -1.09%.
Take `CC(=O)N[C@@H]1C(O[C@H]2O[C@H](C(=O)O)C(O)[C@H](O)[C@H]2O)[C@H](O)[C@@H](CO)O[C@H]1O[C@@H]1C(C(=O)O)O[C@@H](O[C@H]2[C@H](O)[C@@H](CO)OC(O)[C@@H]2NC(C)=O)[C@H](O)[C@H]1O` (stereo partly drawn): the max response is -7.66%.
